Most compounds without a hit are left out; they make up all but 1.4% or so of the library.
Bim-Bfl-1: inhibitors of Bim-Bfl-1 interaction, human. inhibition, % at 10 µM. Q16548. 190,000 tested, 0.12% active. Bead-based flow cytometry, Bim-Bfl-1 binding inhibition. AID 1008;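 further: 0% = wells without compound plus tracer and 100% = blocker peptide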
Bim-Bcl-W: disrupts Bim peptide binding to human Bcl-W | bead-based flow cytometry | inhibition, % at 10 µM | Q92843 | 190,000 tested, 0.02% active;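 further: 0% = bound tracer without compound and 100% = peptide blocker; higher means less fluorescent Bim peptide bound to Bcl-W beads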
Bcl-XL Bim block: inhibitors of Bim-Bcl-XL interaction, human; Q07817; Bim peptide-Bcl-XL binding, bead flow cytometry, fluorescence; inhibition, % at 10 µM; 190,000 tested, 0.04% active
Target sequence (Q07817 whole entry, looked up): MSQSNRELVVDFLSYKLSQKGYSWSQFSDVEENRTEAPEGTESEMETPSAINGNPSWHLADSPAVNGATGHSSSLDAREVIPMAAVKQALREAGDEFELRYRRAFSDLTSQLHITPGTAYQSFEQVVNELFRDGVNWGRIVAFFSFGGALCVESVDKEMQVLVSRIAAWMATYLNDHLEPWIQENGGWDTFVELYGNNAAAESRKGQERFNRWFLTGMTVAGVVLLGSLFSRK
Wee1 degr inh: inhibitors of human Wee1 degradation | HeLa Luc-Wee1K328M stability, luciferase luminescence; 100% = proteasome inhibitor MG132 effect | reporter increase, % at 5 µM | 220,000 tested, 1.2% active | P30291;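 active means activation above the mean of all tested compounds plus 3 SD, set per screening run, cut at about 8.8% in these data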;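 further: cells exposed to compound for 20 h before luminescence read; 0% = DMSO alone and 100% = MG132 at 30 µM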
Bcl-B Bim block: disrupts Bim peptide binding to human Bcl-B | Q9HD36 | bead-based flow cytometry | inhibition, % at 10 µM | 190,000 tested, 0.073% active | AID 951;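 further: 0% = tracer peptide without compound and 100% = reference inhibitor peptide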
Bcl-2 Bim block: disrupts Bim peptide binding to human Bcl-2; AID 950; 190,000 tested, 0.06% active; P10415; Bead-based flow cytometry, Bim peptide-Bcl-2 binding; inhibition, % at 10 µM; in the data active means inhibition above about 40%;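 further: 0% = no compound wells with probe peptide and 100% = reference peptide inhibitor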
Target sequence (P10415 whole entry, looked up): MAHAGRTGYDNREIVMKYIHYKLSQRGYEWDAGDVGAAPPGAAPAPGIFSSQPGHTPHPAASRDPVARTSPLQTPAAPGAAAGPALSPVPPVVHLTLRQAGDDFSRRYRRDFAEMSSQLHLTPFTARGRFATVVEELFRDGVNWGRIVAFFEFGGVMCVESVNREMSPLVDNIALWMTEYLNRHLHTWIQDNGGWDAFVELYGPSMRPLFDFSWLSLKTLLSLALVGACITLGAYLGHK
Wee1 stab conf: human Wee1 degradation inhibition, confirmation. shares compounds with Wee1 degr inh. 1,100 tested, 4% active. activation, % at 5 µM. HeLa Luc-Wee1K328M degradation, luminescence; vehicle 0%, proteasome-blocked wells 100%; in the data active means activation above about 8.9%
The depositor's hits bear a star; · = no result given. Unless noted, no stated cut-off is given here; in the data, active means inhibition above about 40%.

SMILES	Bim-Bfl-1	Bim-Bcl-W	Bcl-XL Bim block	Wee1 degr inh	Bcl-B Bim block	Bcl-2 Bim block	Wee1 stab conf
CCN(C(=O)c1cc2cc3ccc(C)cc3nc2o1)c1ccc(OC)cc1	-17	-2	-6	1	-10	-11	·
O=c1[nH]nc(SCc2cc(Cl)ccc2Cl)c(=O)[nH]1	·	·	·	-1	·	·	·
CCC(=O)Nc1ccc(-c2cc3ccccc3oc2=O)cc1	-5	-1	-1	22*	-2	-2	6
Cc1ccc(Oc2ccc(OCC(=O)NC(CC(C)C)C(=O)O)cc2)cc1 (stereo not drawn)	-3	-3	-3	14*	-1	-2	2
c1ccc2nc(-c3ccc4c(c3)OCO4)ccc2c1	3	5	3	10*	-5	0	3
CCCCN1C(=O)NC(NC(=O)c2ccco2)(C(F)(F)F)C1=O (stereo not drawn)	-2	0	0	17*	-4	-2	2
O=C(Nc1ccc(O)cc1)c1c(O)c2c([nH]c1=O)CCCC2	-5	-1	-1	14*	-6	-2	6
CC(C)CCNC(=O)c1cc(-c2ccncc2)nc2ccc(S(=O)(=O)N3CCOCC3)cc12	-2	-3	-3	11*	-5	-2	1
CN(CC(=O)N1CCc2ccccc21)S(=O)(=O)c1cccs1	-1	-2	-1	14*	-1	-2	4
CN(C1CCCCC1)S(=O)(=O)Cc1ccccc1	-6	-2	1	0	-11	-10	·
O=C(CN(Cc1ccccc1)C(=O)CCC(=O)Nc1ccccn1)NCc1ccco1	0	1	1	12*	-2	1	-1
CC(=O)c1cccc2c(O)c(C3=Nc4ccccc4C3=O)[nH]c12	9	2	1	1	1	-10	·
O=C(NC1CC1)c1ccc(F)cc1Cl	-10	4	-3	-2	-2	-3	·
Cc1ccc(-c2cc(-c3ccc(Cl)cc3)c(C#N)c(N)n2)o1	24	1	3	-1	1	1	·
COc1ccc(CCN(C)CC(O)c2ccccc2)cc1OC (stereo not drawn)	-8	-4	-2	7	-6	-3	·
O=C(N/N=C1\CC(c2ccccc2)Oc2ccccc21)c1cccnc1 (stereo not drawn)	-6	3	0	12*	0	1	0
Cc1ccc(C2NC(=O)Cc3ccccc32)cc1 (stereo not drawn)	2	0	0	14*	0	0	1
CNc1ncc(C(=O)c2ccc(Cl)c(Cl)c2)s1	-6	0	0	1	-1	-1	·
Cc1cccc(NC(=O)c2cnc3sccn3c2=O)c1	0	0	-3	24*	0	-4	-1
CCOC(=O)c1oc2ccc(Br)cc2c1NC(=O)CN1CCN(C)CC1	-3	0	-5	-2	-1	0	·
CCOc1ccccc1N1CCN(C(=S)NCc2ccc(Cl)cc2)CC1	-1	-3	-4	2	-7	-1	·
Clc1cccc(Cl)c1-c1nnc2cccc(Cl)n12	1	0	-1	12*	-1	2	-1
Cc1cc(C)cc(NC(=O)N(CCC#N)Cc2cccs2)c1	·	·	·	-3	·	·	·
Cc1ccc2nc(NCc3ccccc3)[nH]c2c1	-4	-2	0	17*	-6	-4	29*
C/C=C/C=C/C(=O)Nc1nccs1	1	-4	-6	11*	-3	0	2
SMILES	Bim-Bfl-1	Bim-Bcl-W	Bcl-XL Bim block	Wee1 degr inh	Bcl-B Bim block	Bcl-2 Bim block	Wee1 stab conf
COCCOc1cnn(-c2cc(Oc3ccc(C)cc3)ncn2)c(=O)c1Cl	-6	2	-1	12*	-5	-4	4
Cc1cc(N/N=C/c2ccc(F)cc2)nc(NCc2ccccc2)n1	·	·	·	12*	·	·	-6
CCC(C)Sc1nnc(CSc2nc3nc(C)cc(C)n3n2)o1 (stereo not drawn)	0	0	0	-1	0	0	·
COc1ccc(CC(=O)N(C)C2CCCCC2)cc1S(=O)(=O)N1CCOCC1	-6	-4	-2	6	-4	-3	·
Cc1ccc(Cl)cc1NC(=S)N1CCC(c2ccccc2)C1 (stereo not drawn)	0	3	0	-3	-3	0	·
NS(=O)(=O)c1cccc(NC(=O)CSc2nc3ccc(Cl)cc3[nH]2)c1	-4	0	-3	12*	-5	-3	-3
Cc1ccccc1OCCCc1c(C)n[nH]c1C	5	-5	0	-1	0	1	·
CCSc1nnc(NC(=O)CSC2=NN3CCCC(=O)N=C3S2)s1	4	0	-2	17*	1	-1	2
COC(=O)C1=C(N)Oc2cc(C)n(Cc3ccncc3)c(=O)c2C1c1cccnc1 (stereo not drawn)	·	·	·	14*	·	·	0
Fc1cccc(/C=N/Nc2nc3ccccc3[nH]2)c1	0	-2	0	11*	-5	0	0
COC(=O)CC/C(O)=C1/C(=N)CC(C)(C)CC1=O	-9	1	4	-2	-4	-5	·
NC(=S)N/N=C/c1ccc(Br)o1	-8	-5	-8	17*	-6	-3	2
CCCCN(C)CCCNC(=O)CS(=O)Cc1nc(-c2ccc(OC)c(OC)c2)oc1C (stereo not drawn)	2	-1	-2	13*	0	1	0
CCOC(=O)C(C)Sc1nc2c(c(=O)[nH]c(=O)n2C)n1C/C=C(/C)Cl (stereo not drawn)	14	0	-5	12*	-29	-4	-3
Nc1c2c(nc3sc4c(c13)CCCC4)-c1ccccc1CC2	·	·	·	18*	·	·	1
Cc1cc(Cl)ccc1NC(=S)Nc1ccccn1	-12	-9	-12	15*	-13	-9	12*
CCOC(=O)c1c(CSc2ccccc2)n(C)c2cc(Br)c(OCC(O)CNC(CO)(CO)CO)cc12 (stereo not drawn)	·	·	·	11*	·	·	3
Cc1ccc(CN2CCNC(=O)C2CC(=O)NC2CCCCCC2)o1 (stereo not drawn)	-2	-3	-2	-1	-3	-3	·

Compound activity from PubChem BioAssay.
